This is an account of results in PubChem BioAssay (NCI).

Each structure is given as a SMILES string. This is part of a sample that, as a whole, favours compounds with a hit. Of some 79,000 tested, about 15% had one in any assay. Active and inactive are the calls of the source. Cut-off read from the data, not from the text of the source: active = growth inhibition above about 70%; inactive = the rest.

The first assay can be described thus: NCI Yeast Anticancer Drug Screen. Data for the rad50 strain (AID 155).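 Note: 0% = growth of vehicle-only cultures of the same strain.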 The following applies: S. cerevisiae rad50 strain growth inhibition; at 50.0 µM; hits give high values. In outline: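 Genetically altered yeast (DNA repair pathway); compound treatment; growth inhibition vs vehicle ctrl.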
On to `CCCCOB1OC(c2ccccc2)(c2ccccc2)c2ccccc2C(c2ccccc2)(c2ccccc2)O1`, for which the growth inhibition was 31.1% (inactive).

On to `O=S(=O)(Cc1c[nH]c2ccccc12)c1ccccc1`, for which the growth inhibition was 34.1% (inactive).

On to `C=CCSC(=S)NC`, for which the growth inhibition was -6.2% (inactive).

Turning to `CC(=O)Nc1ccc(S(=O)(=O)NCCC(=O)O)cc1`, the growth inhibition was -9.7% (inactive).

Regarding `Cc1nc2c3c4c(sc3nc(C)n2n1)CCCC4`, the growth inhibition was 1% (inactive).

In the case of `C=C1C(=O)OC2(C)CCC1CC1OC1(C)CC/C=C(\C)CCC2OC(C)=O` (stereo not given), the growth inhibition is -3.95% (inactive).

In the case of `OCC1(CO)CCCO1`, the growth inhibition was 4.15% (inactive).

Regarding `CC(=O)C(C(=O)NCc1ccccc1)C(c1ccc2c(c1)OCO2)C(C(C)=O)C(=O)NCc1ccccc1` (stereo not given), the growth inhibition is -5.7% (inactive).

As to `OCCCN1CCN(CCO)CC1`, the growth inhibition was -42% (inactive).

Turning to `COC(=O)C1OC(O[C@H]2CC[C@]3(C)[C@H]4CC=C5[C@@H]6CC(C)(C)CC[C@]6(C(=O)OC6OCC(O)C(O)C6OC6OC(C)C(OC7OCC(OC8OCC(O)C(O)C8O)C(O)C7O)C(O)C6O)[C@H](O)C[C@@]5(C)[C@]4(C)CC[C@H]3C2(C)C)C(O)C(O)C1O` (stereo not given in full), the growth inhibition was 26.3% (inactive).

As for `C/C(CCc1ccccc1Br)=N/NC(N)=O`, the growth inhibition is -11.1% (inactive).

For `Cc1cc(C)c2nc3c(c(C(O)C4CCCCN4)c2c1)CC/C3=C\c1ccc(Cl)cc1` (stereo not given), the growth inhibition was -28.8% (inactive).

For the molecule `O=C(NC(=O)C1CCC(=O)N1Cc1ccccc1)NC1CCC(=O)N1Cc1ccccc1` (stereo not given), the growth inhibition is 3.35% (inactive).

Consider `O=C(O)c1cc(Br)cc([N+](=O)[O-])c1`, for which the growth inhibition is -9.15% (inactive).

In the case of `CC(=O)CC(=O)C(F)(F)F`, the growth inhibition is 14% (inactive).

As to `N#CC(C#N)=C(N)/C(C#N)=C/c1ccc(O)c(O)c1`, the growth inhibition is -14.2% (inactive).

Regarding `C/C(O)=C(\C=N\C(=S)N=Nc1c(O)[nH]c2ccccc12)C(=O)Nc1ccccc1C`, the growth inhibition is 51.5% (inactive).

Take `CC(C)(C)NC(NC(C)(C)C)=C(/C=C(/Cl)[N+](=O)[O-])[N+](=O)[O-]`: the growth inhibition is -5.5% (inactive).

Regarding `C1CCC(c2nn[nH]n2)CC1`, the growth inhibition was 2.3% (inactive).

Regarding `NC(=NC1CCCCC1)/N=C(/N)Nc1ccc(Cl)cc1`, the growth inhibition is 26.8% (inactive).

In the case of `C#CCN(C(=O)C(F)(F)F)C(/C=C\C(=O)OC)(C(=O)OCC)C(=O)OCC`, the growth inhibition was -10.3% (inactive).

Consider `c1ccc(-c2oc3ccccc3c2-c2ccc(OCCN3CCCC3)cc2)cc1`, for which the growth inhibition is 99.5% (active).

For `NC(=O)C(=CNC(=S)Nc1ccc(S(=O)(=O)Nc2ccccn2)cc1)C(N)=O`, the growth inhibition is -31.8% (inactive).

In the case of `O=C1c2ccccc2C(=O)N1/N=N/N1C(=O)c2ccccc2C1=O`, the growth inhibition is 97.5% (active).

For the molecule `CN1CCCC(CO)C1` (stereo not given), the growth inhibition is -10.8% (inactive).

Regarding `CCCC(=O)Oc1cc(C)ccc1C(C)(C)C`, the growth inhibition was -17.9% (inactive).

`COc1cc(CCCCC(=O)O)ccc1OC(=O)c1ccccc1`: the growth inhibition is -15.6% (inactive).

On to `O=[N+]([O-])c1nccn1CCCNc1c2ccccc2nc2ccccc12`, for which the growth inhibition was 25.1% (inactive).

Consider `C(=N\c1nnc2ccccn12)/c1ccccc1`, for which the growth inhibition is 0.2% (inactive).

On to `NC(Cc1cccc2ccccc12)C(=O)O` (stereo not given), for which the growth inhibition is 14.3% (inactive).

Regarding `Clc1cc(/C=C/c2ccccc2)c2ccccc2n1`, the growth inhibition was 25.9% (inactive).

In the case of `CCN(CC)CCn1ncc2ccc3c(c(=O)c4cccnc4n3CCN(CC)CC)c21`, the growth inhibition was 9% (inactive).

Turning to `O=c1c2n[nH]nc2nc2n1CC(c1ccccc1)S2` (stereo not given), the growth inhibition was -73.7% (inactive).

With `O=C(OCc1ccccc1)C1CC1` (tested in a mixture with another compound), the growth inhibition was 12.1% (inactive).

Turning to `Cc1nn(C(=O)c2ccncc2)c2c1C(c1ccccc1[N+](=O)[O-])SC(N)=N2` (stereo not given), the growth inhibition is 21.4% (inactive).

In the case of `C=CNC(=S)n1nc(-c2ccccc2NC(=O)C(F)(F)F)c(=O)n(C(=S)NC=C)c1=S`, the growth inhibition was 31.4% (inactive).

Regarding `O=c1c(O)c(-c2ccc(O)cc2O)oc2cc(O)cc(O)c12`, the growth inhibition was -8.35% (inactive).

Take `O=C(O)CN1CCCCC1`: the growth inhibition was -5.65% (inactive).

On to `O=c1c(=[n+]2ccc(=C([O-])c3ccccc3)cc2)/c(=N/S(=O)(=O)c2ccccc2)c(=O)c2ccccc12`, for which the growth inhibition was 19.2% (inactive).

Turning to `N#Cc1cc(Cl)ccc1N=Cc1c(Cl)cccc1Cl`, the growth inhibition was 19.4% (inactive).

Another assay in a line: NCI Yeast Anticancer Drug Screen. Data for the mec2-1 strain (AID 157). The following applies: S. cerevisiae mec2-1 strain, at 50.0 µM, hits give high values. The procedure, abridged: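 Compounds were applied to mec2-1 yeast cells. Their growth was then compared with that of vehicle-treated cultures to give growth inhibition.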
On to `CCCCOB1OC(c2ccccc2)(c2ccccc2)c2ccccc2C(c2ccccc2)(c2ccccc2)O1`, for which the growth inhibition is 3.65% (inactive).

Consider `O=S(=O)(Cc1c[nH]c2ccccc12)c1ccccc1`, for which the growth inhibition was -3.2% (inactive).

With `C=CCSC(=S)NC`, the growth inhibition is -7.5% (inactive).

As for `CC(=O)Nc1ccc(S(=O)(=O)NCCC(=O)O)cc1`, the growth inhibition was -16.6% (inactive).

As to `Cc1nc2c3c4c(sc3nc(C)n2n1)CCCC4`, the growth inhibition was 10.3% (inactive).

For the molecule `C=C1C(=O)OC2(C)CCC1CC1OC1(C)CC/C=C(\C)CCC2OC(C)=O` (stereo not given), the growth inhibition is -6.55% (inactive).

For the molecule `OCC1(CO)CCCO1`, the growth inhibition is -21.9% (inactive).

As for `CC(=O)C(C(=O)NCc1ccccc1)C(c1ccc2c(c1)OCO2)C(C(C)=O)C(=O)NCc1ccccc1` (stereo not given), the growth inhibition was 1.25% (inactive).

For the molecule `OCCCN1CCN(CCO)CC1`, the growth inhibition is -14.8% (inactive).

Turning to `COC(=O)C1OC(O[C@H]2CC[C@]3(C)[C@H]4CC=C5[C@@H]6CC(C)(C)CC[C@]6(C(=O)OC6OCC(O)C(O)C6OC6OC(C)C(OC7OCC(OC8OCC(O)C(O)C8O)C(O)C7O)C(O)C6O)[C@H](O)C[C@@]5(C)[C@]4(C)CC[C@H]3C2(C)C)C(O)C(O)C1O` (stereo not given in full), the growth inhibition is 17% (inactive).

In the case of `C/C(CCc1ccccc1Br)=N/NC(N)=O`, the growth inhibition is -0.9% (inactive).

As to `Cc1cc(C)c2nc3c(c(C(O)C4CCCCN4)c2c1)CC/C3=C\c1ccc(Cl)cc1` (stereo not given), the growth inhibition was -22.4% (inactive).

As for `O=C(NC(=O)C1CCC(=O)N1Cc1ccccc1)NC1CCC(=O)N1Cc1ccccc1` (stereo not given), the growth inhibition is 3.1% (inactive).

Consider `O=C(O)c1cc(Br)cc([N+](=O)[O-])c1`, for which the growth inhibition is 15.1% (inactive).

As for `CC(=O)CC(=O)C(F)(F)F`, the growth inhibition is -3.35% (inactive).

With `N#CC(C#N)=C(N)/C(C#N)=C/c1ccc(O)c(O)c1`, the growth inhibition was -4.9% (inactive).

For the molecule `C/C(O)=C(\C=N\C(=S)N=Nc1c(O)[nH]c2ccccc12)C(=O)Nc1ccccc1C`, the growth inhibition is 36.6% (inactive).

`CC(C)(C)NC(NC(C)(C)C)=C(/C=C(/Cl)[N+](=O)[O-])[N+](=O)[O-]`: the growth inhibition was -21.1% (inactive).

Regarding `C1CCC(c2nn[nH]n2)CC1`, the growth inhibition is -7.05% (inactive).

Take `NC(=NC1CCCCC1)/N=C(/N)Nc1ccc(Cl)cc1`: the growth inhibition is 0.2% (inactive).

For `C#CCN(C(=O)C(F)(F)F)C(/C=C\C(=O)OC)(C(=O)OCC)C(=O)OCC`, the growth inhibition is -24.9% (inactive).

For `c1ccc(-c2oc3ccccc3c2-c2ccc(OCCN3CCCC3)cc2)cc1`, the growth inhibition is 99.6% (active).

For `NC(=O)C(=CNC(=S)Nc1ccc(S(=O)(=O)Nc2ccccn2)cc1)C(N)=O`, the growth inhibition was -8.3% (inactive).

For the molecule `O=C1c2ccccc2C(=O)N1/N=N/N1C(=O)c2ccccc2C1=O`, the growth inhibition is 97.7% (active).

Take `CN1CCCC(CO)C1` (stereo not given): the growth inhibition was -10.2% (inactive).

As to `CCCC(=O)Oc1cc(C)ccc1C(C)(C)C`, the growth inhibition was -22.6% (inactive).

Turning to `COc1cc(CCCCC(=O)O)ccc1OC(=O)c1ccccc1`, the growth inhibition is -4.85% (inactive).

`O=[N+]([O-])c1nccn1CCCNc1c2ccccc2nc2ccccc12`: the growth inhibition is 7.95% (inactive).

On to `C(=N\c1nnc2ccccn12)/c1ccccc1`, for which the growth inhibition is -6.8% (inactive).

In the case of `NC(Cc1cccc2ccccc12)C(=O)O` (stereo not given), the growth inhibition was -1.2% (inactive).

For `Clc1cc(/C=C/c2ccccc2)c2ccccc2n1`, the growth inhibition was -0.05% (inactive).

On to `CCN(CC)CCn1ncc2ccc3c(c(=O)c4cccnc4n3CCN(CC)CC)c21`, for which the growth inhibition is 16.8% (inactive).

In the case of `O=c1c2n[nH]nc2nc2n1CC(c1ccccc1)S2` (stereo not given), the growth inhibition is -77% (inactive).

Regarding `O=C(OCc1ccccc1)C1CC1` (tested in a mixture with another compound), the growth inhibition was 14.8% (inactive).

Take `Cc1nn(C(=O)c2ccncc2)c2c1C(c1ccccc1[N+](=O)[O-])SC(N)=N2` (stereo not given): the growth inhibition is 6.15% (inactive).

`C=CNC(=S)n1nc(-c2ccccc2NC(=O)C(F)(F)F)c(=O)n(C(=S)NC=C)c1=S`: the growth inhibition was 38.5% (inactive).

Turning to `O=c1c(O)c(-c2ccc(O)cc2O)oc2cc(O)cc(O)c12`, the growth inhibition is -29.2% (inactive).

For the molecule `O=C(O)CN1CCCCC1`, the growth inhibition was 5.5% (inactive).

In the case of `O=c1c(=[n+]2ccc(=C([O-])c3ccccc3)cc2)/c(=N/S(=O)(=O)c2ccccc2)c(=O)c2ccccc12`, the growth inhibition is 33.1% (inactive).

Take `N#Cc1cc(Cl)ccc1N=Cc1c(Cl)cccc1Cl`: the growth inhibition is 16.5% (inactive).
